A selection: hits, their analogues and other compounds. The true share with any hit is near 12%.
Pf growth 48h = Primary qHTS for delayed death inhibitors of the malarial parasite plastid, 48 hour incubation | P. falciparum luciferase growth in erythrocytes, 48 h | Potency, µM (top dose mostly 28.7 µM), usual class: inhibitors | actives 5.9% (n = 310,000)
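Erythrocytes infected with P. falciparum carrying an integrated firefly luciferase reporter (2% hematocrit, 0.1% parasitemia final) were exposed to compounds in RPMI 1640 with 0.5% Albumax at 37 C, 5% CO2. Growth inhibition was scored as reduced luminescence.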
Pf growth 96h = Primary qHTS for delayed death inhibitors of the malarial parasite plastid, 96 hour incubation | actives 6.9% (n = 320,000) | Potency, µM (highest dose often 28.7 µM), hits mostly inhibitors | P. falciparum luciferase reporter growth, 96 h
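Erythrocytes infected with luciferase-expressing P. falciparum were dispensed at 2% hematocrit and 0.05% parasitemia (final), then incubated with compounds 96 hours at 37 C in 5% CO2. Luminescence after detection reagent addition reported growth.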
Sm TGR block = qHTS Assay for the Inhibitors of Schistosoma Mansoni Peroxiredoxins; Schistosoma mansoni thioredoxin glutathione reductase (TGR), Q962Y6; purified TGR, DTNB reduction, TNB absorbance 405 nm; Potency, µM (titrated, usually from 114 µM), usual class: inhibitors; actives 3% (n = 360,000); note: nearly all actives have a fitted effect of over 60% in size
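TGR 20 nM + NADPH 100 uM (dispensed conc.), cpd preinc 15 min RT; start with NADPH (500 uM addition) then DTNB (15 mM addition). Kinetic TNB absorbance, 405 nm filter. Four-parameter Hill fit across titration.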
SARS PLP yeast = qHTS of Yeast-based Assay for SARS-CoV PLP | S. cerevisiae expressing SARS-CoV PLpro, growth rescue | actives 0.19% (n = 330,000) | Potency, µM (highest dose often 32.9 µM), actives largely listed as activators; calls by dose curve; note: nearly all actives have a fitted effect of over 55% in size
Hits are given with their value; i = inactive; ? = inconclusive; nt = no result given. Unless noted, calls come from the whole dose curve; as a rule, active = well fitted curve in the direction sought with a large enough effect; inconclusive = small, poorly fitted or top-dose-only effect, or another doubt; inactive = no such curve, though single readings can be large; an effect the other way counts as inactive or inconclusive.

SMILES | Pf growth 48h | Pf growth 96h | Sm TGR block | SARS PLP yeast
CCN(CC)c1ccc(NC(=O)CN(C)S(=O)(=O)c2cccc3nsnc23)c(C)c1 | nt | nt | i | nt
O=C(/C=C/c1ccco1)NC(=S)Nc1ccccc1N1CCCC1 | 2.6µM | i | nt | i
[N-]=[N+]=NC[C@H](Cc1ccccc1)N1CCN(Cc2ccccc2)CCC1=O | i | ? | i | i
CN(C)C1(CNC(=O)COc2ccc([N+](=O)[O-])cc2)CCCCC1 | nt | nt | i | nt
O=C(Nc1ccc(NC(=O)c2cccs2)cc1)c1ccco1 | nt | i | i | i
O=C(CNC(=O)c1ccc(Cl)c([N+](=O)[O-])c1)OC1CCCCC1=O (centres undefined) | i | i | i | i
COc1ccccc1CNC(=O)CCn1c(=O)[nH]c2ccsc2c1=O | 1µM | ? | i | i
CCN(CC(=O)Nc1ccc2c(c1)OCCO2)C(=O)CCc1ccccc1Cl | ? | ? | i | i
Cc1c(C(=O)NCc2ccc(Cl)cc2)sc2nc3n(c(=O)c12)CCCCC3 | nt | nt | 35.5µM | nt
Cc1ccnc(NC(=O)c2cccc(S(=O)(=O)N3CCN(c4ccc(F)cc4)CC3)c2)c1 | ? | ? | i | i
CCOC(=O)N1CCC(N2Cc3cccc(C(=O)N4CCN(c5cccc(Cl)c5)CC4)c3C2=O)CC1 | i | ? | i | i
CCCSc1nc2c(c(=O)[nH]1)C(c1ccc(O)c(OCC)c1)CC(=O)N2 (centres undefined) | nt | nt | i | nt
COc1cccc(Nc2nc(N)c([N+](=O)[O-])c(N3CCOCC3)n2)c1 | ? | 14.7µM | i | i
Cc1nc(Cl)c(C(=O)NCCc2ccccc2)c(C)c1[N+](=O)[O-] | i | i | i | i
CC(C)CCn1c(CN2CCN(Cc3ccccc3)CC2)nc2c1c(=O)n(C)c(=O)n2C | 4.7µM | ? | i | i
CCC1=C(OC(=O)N(CC)CC)N2C(=O)OC(=NCc3ccccc3)[C@]2(C)[C@H]2C1=CC[C@H]1C(=O)N(c3ccccc3)C(=O)[C@H]12 | 7.38µM | 8.28µM | i | i
COC(=O)[C@]1(CC(C)C)N[C@H](c2ccc(-c3ccc(F)cc3)c(OC)c2)[C@@H]2C(=O)N(C)C(=O)[C@@H]21 | 7.38µM | 1.85µM | 20µM | i
CCOC(=O)/C(=N\Nc1ccc(Br)cc1)N1CCN(c2ccccc2OC)CC1 | 15µM | ? | i | i
CCc1ccc2c(c1)C1(NN=C(c3cccc4ccccc34)S1)C(=O)N2 (centres undefined) | 2.9µM | i | i | i
Fc1ccc(CSc2nc3ncc(Br)cc3[nH]2)cc1 | nt | 9.3µM | i | i
CCOc1ccc(C(=O)C(CCC(CN(C)C)C(=O)c2ccc(OCC)cc2)CN(C)C)cc1 (centres undefined) | ? | ? | 15.8µM | i
Cc1cc(NC(=O)CCCn2cnc([N+](=O)[O-])n2)no1 | i | i | i | i
Cc1ccc(C)c(CSc2nnc(-c3cccnc3)o2)c1 | ? | 13µM | i | i
Cc1nc2ccccc2n2c(O)c(CC(=O)O)cc12 | i | i | 35.5µM | i
COc1ccc(Cn2c(-c3ccc(Br)cc3)c[n+]3ccccc23)cc1 | 0.66µM | 0.13µM | i | i
SMILES | Pf growth 48h | Pf growth 96h | Sm TGR block | SARS PLP yeast
COc1cc(NS(=O)(=O)c2ccc(C)cc2C)cc(OC)c1OC | 6.6µM | 3.3µM | i | i
COCC(=O)N(CCc1ccccc1)Cc1cc2cc(C)ccc2nc1Cl | i | i | 40µM | i
CCOC(=O)/C(C#N)=C/c1ccc(-c2ccccc2)o1 | nt | nt | i | nt
CCCCCc1nc2c(=O)[nH]c3ccccc3c2o1 | ? | 5.2µM | i | i
CCCOc1cccc(C2C(C(=O)c3ccc(C)o3)=C(O)C(=O)N2CCN2CCOCC2)c1 (centres undefined) | i | i | ? | i
Cc1c(CCOC(=O)C2C3CC4CC(C3)CC2C4)sc[n+]1CC(=O)c1ccc(Br)cc1 (centres undefined) | ? | ? | i | i
COc1ccc(C(=O)Nc2cccc(NC(=O)c3ccc(OC)c(OC)c3)n2)cc1OC | 10.4µM | i | i | i
Cc1cc(C)n2c(nc3ccccc32)c1C(=O)NN | i | ? | i | i
COc1cccc(N2CCN(C(=O)C3CCCN(c4ncnc5c4nc4n5CCCCC4)C3)CC2)c1 (centres undefined) | ? | 10.4µM | i | i

Screening results from PubChem.
